CHX counter = Cycloheximide Counterscreen for Small Molecule Inhibitors of Shiga Toxin; cell reporter, cycloheximide protein synthesis inhibition counterscreen; max response, %; 300,000 compounds, 12% hits; in the data active = max response mostly above about 13%, no sharp cut-off; inactive = mostly below about 14%; note: read at 38.3 µM for the half of the compounds with a filed dose; 0% is about no effect
LmPK inhibitor = qHTS Assay for Inhibitors of Leishmania Mexicana Pyruvate Kinase (LmPK); 290,000 compounds, 0.37% hits; Potency, µM (series often up to 57.5 µM), inactives show at the highest dose activity change, negative = inhibition, usual class: inhibitors; Q27686; purified LmPK, Kinase-Glo ATP luminescence, 1 h; note: potency is the fitted concentration of half-maximal effect; % is set by controls: 0 for no effect and ±100 for the full control effect
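Kinase-Glo luminescence read after 1 h RT reaction of 0.1 nM LmPK with 0.5 mM PEP and 0.1 mM ADP. Activity scaled between uninhibited and enzyme-free controls.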
FBPA Giardia inh = qHTS Assay for Inhibitors of Fructose-1,6-bisphosphate Aldolase from Giardia Lamblia. A8B2U2. purified Giardia FBPA. Potency, µM (top dose mostly 59.6 µM), inactives show at the top dose activity, negative = inhibition, hits mostly inhibitors. 290,000 compounds, 0.71% hits. AID 2451, 2010; note: potency is the fitted concentration of half-maximal effect; % is set by controls: 0 for no effect and ±100 for the full control effect; nearly all actives have a fitted effect of over 55% in size
Target sequence (A8B2U2 whole entry, looked up): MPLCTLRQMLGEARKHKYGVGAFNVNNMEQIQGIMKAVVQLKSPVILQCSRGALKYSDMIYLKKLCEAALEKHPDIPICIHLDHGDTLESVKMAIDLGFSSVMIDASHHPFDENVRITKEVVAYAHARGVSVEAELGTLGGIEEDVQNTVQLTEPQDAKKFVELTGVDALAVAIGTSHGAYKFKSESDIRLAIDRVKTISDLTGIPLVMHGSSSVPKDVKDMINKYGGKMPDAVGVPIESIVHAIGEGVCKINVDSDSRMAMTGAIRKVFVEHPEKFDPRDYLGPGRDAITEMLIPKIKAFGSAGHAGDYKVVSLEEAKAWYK
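Giardia FBPA (40 nM reagent) was preincubated 10 min at RT with compound (up to 57.5 uM final), then substrate plus GAPDH/TPI/NAD/arsenate coupling system with diaphorase/resazurin was added; resorufin fluorescence (525/598 nm) was read after 20 min.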
Shiga toxin inh = A qHTS for Small Molecule Inhibitors of Shiga Toxin; Vero cells, Shiga toxin protein synthesis inhibition reporter; inhibition, % at 38.7 µM; 290,000 compounds, 9.2% hits; AID 2315, 2010; in the data active = inhibition mostly above about 28%, no sharp cut-off; inactive = mostly below about 43%; note: 0% is about no effect
NS1 inh = qHTS Assay for Inhibitors of Influenza NS1 Protein Function; Potency, µM (titrated, usually from 46.1 µM), without a hit: top-dose activity, positive = more growth; 270,000 compounds, 0.4% hits; AID 2326, 2010; calls by dose curve; note: potency is the fitted concentration of half-maximal effect; actives are rising curves; nearly all actives have a fitted effect of over 50% in size
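Growth recovery, yeast-based: influenza A NS1 expressed in S. cerevisiae causes slow growth, and suppressors are detected by OD600. The parent strain without NS1 is used as positive control.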
* marks the source's active call; other numbers are inactive results; ? = inconclusive; / = not tested or not shown; [ ] = another dose, or the depositor's remark. A selection: hits, their analogues and other compounds. The true share with any hit is near 14%. Unless noted, calls come from the whole dose curve; as a rule, active = well fitted curve in the direction sought with a large enough effect; inconclusive = small, poorly fitted or top-dose-only effect, or another doubt; inactive = no such curve, though single readings can be large; an effect the other way counts as inactive or inconclusive.

SMILES | CHX counter | LmPK inhibitor | FBPA Giardia inh | Shiga toxin inh | NS1 inh
CC(C)(C)OC(=O)N1CC23CC(c4ccc(F)cc4)C(CC2S1(=O)=O)O3 (stereo not given) | -2.5 | / | 6.1% | 1.3 | /
NCCSCc1ccccc1Cl | / | / | / | / | -2.8%
O=C(COc1ccc(S(=O)(=O)N2CCCC2)cc1)Nc1ccc2c(c1)OCCO2 | 24.1* | 1.2% | -3.3% | 44.3* | -8.2%
Cc1ccc(Nc2nc3nonc3[nH]c2=O)cc1 | 26.9* | -4.3% | 0.0% | 58.4* | -47.7%
Cc1ccc2cccnc2c1NC(=S)NC(=O)c1ccccc1 | 26.2* | 8.1% | ? | 69.7* | -2.1%
O=C(O)CCC(=O)N1CCN(c2ccc(C(=O)c3ccc(F)cc3)cc2)CC1 | 0.5 | -6.3% | 2.1% | 12.3 | -8.8%
O=C(NNC(=S)Nc1ccccc1)c1ccc2ncccc2c1 | 37.4* | -2.0% | 7.7% | 56.3* | /
O=C1C2=CC[C@H]3C(=O)N(C4CCCCC4)C(=O)[C@@H]3[C@@H]2[C@H](O)[C@@H]2O[C@H]12 | / | / | -1.0%[12.9 µM] | / | /
COc1ccc(/C=N/N2CCN(C)CC2)c(OC)c1OC | 4.7 | 10.3% | 3.4% | 10.2 | /
O=C(CSc1nnc(CCCOc2ccc(Cl)cc2Cl)o1)Nc1ccc(C(=O)O)cc1 | -2.4 | 1.6% | 9.8% | 16.5 | 12.2%
COc1cc(C2NC(=S)NC(C)=C2C(=O)Nc2ccc(C)cc2)ccc1O (stereo not given) | 44.8* | 1.6% | -4.9% | 70.7* | -4.7%
NC(=O)NC(=O)Nc1ccccc1Cl | 2.8 | -9.0% | 1.9% | -4.3 | -5.4%
C=COCCNC(=O)Nc1ccc(Cl)c(Cl)c1 | 30.7* | 4.7% | -11.9% | 54.1* | -41.4%
CCCC(=O)Nc1ccc(-c2ccc(NC(=O)CCC)cc2)cc1 | 2.7 | -0.3% | -1.2% | 31.2 | 0.9%
CCOC(=O)c1c(C)nc2ccccc2c1C | 25.0* | 3.6% | 22.3% | 15.3 | -15.8%
Cc1cccc(Oc2ccc(N)cc2)c1 | 31.3* | 2.2% | -6.3% | 42.8 | -4.3%
Cc1nc2ccccc2c(=O)n1/N=C/c1ccc2ccccc2c1O | 46.2* | 3.4% | ? | 74.2* | 0.0%
Cc1nnc(NC(=O)c2cc(-c3ccncc3)nc3c(C)cccc23)s1 | 36.0* | -12.3% | / | 32.2* | -86.3%
O=C(Cc1cccs1)Nc1ccc(N2CCOCC2)cc1 | 24.4* | 2.0% | ? | 111.0* | 7.1%
CCOC(=O)C1C(=O)N(C(=O)c2ccc(OC)cc2)CC1c1ccccc1 (stereo not given) | 9.6* | 0.4% | 6.1% | 16.5 | 1.2%
Cc1cc(NC(=O)Nc2cccc(C(F)(F)F)c2)no1 | 2.0 | 3.6% | -8.8% | -7.4 | -40.7%
O=C(c1ccc(CS(=O)c2ccccc2Cl)o1)N1CCOCC1 (stereo not given) | -9.2 | -16.0% | / | -10.7 | 6.5%
Cc1cccn2c(=O)c3cc(C(=O)NCCc4ccccc4)c(=N)n(Cc4ccco4)c3nc12 | -4.0 | 0.9% | -2.8% | -13.7 | 17.6%
COC(=O)c1ccccc1NC(=S)NC(=O)c1ccccc1 | 9.0* | 0.7% | -4.0% | 48.6 | -7.7%
CNC(=O)c1ccc(-c2cc(C(F)(F)F)nn2C)s1 | 37.9* | -9.5% | ? | 62.6* | -5.5%
SMILES | CHX counter | LmPK inhibitor | FBPA Giardia inh | Shiga toxin inh | NS1 inh
O=C(O)C1C(C(=O)O)C(C(=O)O)C1C(=O)O (stereo not given) | / | / | / | / | -10.8%
CC(C)(C)c1ccc(-c2nc(O)c(CC(=O)O)s2)cc1 | 12.1 | 2.2% | -6.1% | 33.2 | -2.0%
CC(=O)c1ccc(-c2c(C3C4C=CCC(C)C4C(=O)N3Cc3ccccc3)ccc3ccccc23)cc1 (stereo not given) | 21.3 | / | -5.1% | 3.3 | /
CCOc1ccc(NC(=O)c2ccc(CSc3nnc(C)s3)cc2)cc1 | 14.2 | 11.7% | 4.8% | -4.0 | 4.4%
Cc1nn(C)cc1C(N)=O | -2.4 | 4.5% | 3.4% | -13.3 | 11.5%
S=C(NCc1ccc2c(c1)OCO2)Nc1ccc2nsnc2c1 | 15.2* | 3.2% | ? | 36.5 | -5.1%
CCOC(=O)CCN1C(=O)[C@H]2[C@H]3[C@H](O)[C@H](O)C/C(=N/O[C@@H]4O[C@@H](COC(C)=O)[C@@H](OC(C)=O)[C@@H](OC(C)=O)[C@H]4OC(C)=O)[C@H]3CC[C@@H]2C1=O | / | / | -0.5%[12.9 µM] | / | /
COC(=O)c1sccc1NC(=O)Nc1ccc(C)c(C)c1 | 41.4* | ? | / | 72.3* | -64.8%

Compound activity as filed in PubChem.
